This is an account of results in paper PMC7819943, “Rice protein-binding microarrays: a tool to detect cis-acting elements near promoter regions in rice”.

Whole data set: some 68,000 sequences, median “fluorescence intensity (a.u.)” near 9,100, cut for the highest 2% near 16,000. The full list was thinned out, with the highest values kept by preference.

Chain of OsWRKY34 (Q0JBA9 entry or part of it): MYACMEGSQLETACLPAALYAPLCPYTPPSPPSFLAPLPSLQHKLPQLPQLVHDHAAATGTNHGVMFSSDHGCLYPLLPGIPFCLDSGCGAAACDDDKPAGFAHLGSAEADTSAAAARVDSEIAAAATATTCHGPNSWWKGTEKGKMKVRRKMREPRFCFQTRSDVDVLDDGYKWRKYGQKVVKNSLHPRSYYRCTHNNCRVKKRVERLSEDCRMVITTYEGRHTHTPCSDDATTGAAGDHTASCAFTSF

In this assay the target is OsWRKY34 (Oryza sativa, UniProt Q0JBA9 1-250). Nature of the assay: protein-binding microarray (RPBM); PBS, 2% BSA, 51.3 ng/ul salmon testes DNA, 50 uM zinc acetate, 200 nM TF, 25 C, 1 h; high values mean tight binding. The following applies: protein: recombinant; tags: N-terminal polyhistidine and DsRed monomer fusion (pET32a); label: CyDye5-dUTP incorporated in the synthesized complementary strand; 3' TTTTT single-stranded linker to array surface; dsDNA, one strand shown. An outline of the steps:
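Using Ni–NTA, transcription factors fused N-terminally to polyhistidine and DsRed were purified after expression in E. coli BL21-CodonPlus. These were incubated at 200 nM with a blocked, double-stranded custom Agilent array for 1 h at 25 °C in a buffer containing 50 µM zinc acetate, and the array was washed. The binding signal is per-feature fluorescence intensity (arbitrary units) on an Axon 4000B scanner.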
Regarding “TTACCTTAGATTTGGTAGGGCTGGTTAGGGCTGGTTGGAGCGGAGTCACCTAGTGCAG”, the binding signal is 8680 fluorescence intensity (a.u.). With “ATATTTGACCGTTTGTCTTTTTCAAAAACTTTTGTGAAATCGGAGTCACCTAGTGCAG”, the binding signal is 9920 fluorescence intensity (a.u.).

Turning to “GCAACCAACATCCCGGCGGCGAGCTCGTACGTACCAAATCCGGAGTCACCTAGTGCAG”, the binding signal was 10800 fluorescence intensity (a.u.).

“TTCGGGGAGGGTTTTCGGGGACAGCAGCTGCGGGCTTAAACGGAGTCACCTAGTGCAG”: the binding signal is 18700 fluorescence intensity (a.u.). For “ATCGGGGTTGTTGTTTTTGTAGCTGCTTAAGCTTTTTATTCGGAGTCACCTAGTGCAG” the value was 14100 fluorescence intensity (a.u.); for “TTGGTCAAAGTCAAACTGCTTTAAGTTTGACCAAGTTTGTCGGAGTCACCTAGTGCAG”, 21500 fluorescence intensity (a.u.). Consider “GCTGTAGAAATTTCTCCTTCTTTGTTAAATGTATGTCTTTCGGAGTCACCTAGTGCAG”, for which the binding signal was 9540 fluorescence intensity (a.u.). “GCACACATACACATACTGACAATGATGAGTTGATGACACACGGAGTCACCTAGTGCAG”: the binding signal was 8500 fluorescence intensity (a.u.). For “TTCACGTAACTTACTTGCTCTAATCGTCGGTGGCTGGATCCGGAGTCACCTAGTGCAG” the value was 9270 fluorescence intensity (a.u.); for “AGCGTCGCTGCCATCATCGCCGTCGCGTCGCTCGTCGCCGCGGAGTCACCTAGTGCAG”, 8220 fluorescence intensity (a.u.); for “GGTGTGTTTGGCAAATGAGTTATGAGAGGTGTGATTGTTACGGAGTCACCTAGTGCAG”, 8860 fluorescence intensity (a.u.).

In the case of “GGGCAAGGGGAGCGGATGGGCGGGGAGGAGGCAGGCTGCGCGGAGTCACCTAGTGCAG”, the binding signal is 11600 fluorescence intensity (a.u.). In the case of “AATAAGACGAAAAGTCAAACGTTTGTCAAAAAGTCAACGGCGGAGTCACCTAGTGCAG”, the binding signal is 8290 fluorescence intensity (a.u.).

In the case of “CTCGCCTGACCCTGTCAAACGCCGGGCCGCGGACCCCGCCCGGAGTCACCTAGTGCAG”, the binding signal was 8970 fluorescence intensity (a.u.). For “CACCGTTGACTTTTTGACCAACGTTTGACCCTTTGTTTTACGGAGTCACCTAGTGCAG” the value was 57700 fluorescence intensity (a.u.); for “CCGTATTTTAATGTATATGACACCGTTGACTTTTTGACCACGGAGTCACCTAGTGCAG”, 40800 fluorescence intensity (a.u.); for “GCAGGCGGAGGCGGAGGCGGAGGCGGAGGCGGCGGCGGCGCGGAGTCACCTAGTGCAG”, 8950 fluorescence intensity (a.u.). On to “TGCGTTTCCCGTCAGCCCTGTCACGCCGCCGCCGGTCGCCCGGAGTCACCTAGTGCAG”, for which the binding signal is 12000 fluorescence intensity (a.u.). For “CTTCTTTCTCAATATGTGATTTTCTTTCCTTAATCTCGTTCGGAGTCACCTAGTGCAG” the value was 8680 fluorescence intensity (a.u.). Consider “GAGGTGGTGGAGCGAGGTGGAAGAGGGCGCGGGTGGCGGGCGGAGTCACCTAGTGCAG”, for which the binding signal is 9480 fluorescence intensity (a.u.).

On to “GGGCTGACGGGTGGGGTCCATGTTGTTTTCCTCTTAGGCACGGAGTCACCTAGTGCAG”, for which the binding signal is 23000 fluorescence intensity (a.u.). The figure for “GGTTGAAGTTTTTGGCAGGGGTTAGTTTCGAAATAAGTTTCGGAGTCACCTAGTGCAG” is 17900 fluorescence intensity (a.u.); for “GCCTTTTTCTTGCGTGTAGGTTGTTCTGTTGAGAGAAAGACGGAGTCACCTAGTGCAG” it is 17700 fluorescence intensity (a.u.); for “GGATTTTTGACGGGGTTTTGCAACGGACTTGACTTGTTTACGGAGTCACCTAGTGCAG” it is 8320 fluorescence intensity (a.u.). The figure for “ATGTCATGTCATGTCGCATATCTCCCATGTCTTGGCACGACGGAGTCACCTAGTGCAG” is 9540 fluorescence intensity (a.u.).

Consider “TGCCTCTGTTACCACACTCTCACCTTGCTTAATAAATGCTCGGAGTCACCTAGTGCAG”, for which the binding signal was 9800 fluorescence intensity (a.u.).

As to “GTACGCAACTTGTCCGCAGCCGCGACCCCGACCCGACCCGCGGAGTCACCTAGTGCAG”, the binding signal was 8200 fluorescence intensity (a.u.). As for “GGTCTGGTTCTTCTTGATGCGAGGCTAGCTGACGTTTTTTCGGAGTCACCTAGTGCAG”, the binding signal was 17200 fluorescence intensity (a.u.). On to “GCTAGGGTTTTTGGGTTCACTTTGAGGCTGTTTGGTTGGTCGGAGTCACCTAGTGCAG”, for which the binding signal is 15100 fluorescence intensity (a.u.). For “TTTTTTCTGTTTGTCCTCCATATATGTCAGCTCTAAAAATCGGAGTCACCTAGTGCAG” the value was 9300 fluorescence intensity (a.u.); for “CACCGTTAACTTTTTATTACGTATTTGACCATTTGTCTTACGGAGTCACCTAGTGCAG”, 10200 fluorescence intensity (a.u.). The figure for “GAGTTAGCCATGGCCTGTCAATTACTGGAACTCTGTTGTACGGAGTCACCTAGTGCAG” is 8220 fluorescence intensity (a.u.); for “AATTAACATCACCAATCAGCAATCACCAACCTTGTCATCTCGGAGTCACCTAGTGCAG” it is 8970 fluorescence intensity (a.u.).

Consider “TCTTTTGCTTCTGTTCTGCACCGGTCTCTCTGATGGATGTCGGAGTCACCTAGTGCAG”, for which the binding signal was 9680 fluorescence intensity (a.u.). For “AAGACGAATGATCAAACACGTACTAAAAAAGTCAACGGTGCGGAGTCACCTAGTGCAG”, the binding signal was 11600 fluorescence intensity (a.u.). For “TCCGTCCATCCTCACTATCATTAGTACTACTGGTTCTTCTCGGAGTCACCTAGTGCAG”, the binding signal is 12200 fluorescence intensity (a.u.). The figure for “TCGGCCCGAGCGGTGGCGGTGGCGGTGGCGGAGGAGGAGGCGGAGTCACCTAGTGCAG” is 10100 fluorescence intensity (a.u.); for “ATGTGTGACTTGTCTTTTTAATTTTTTTTTTAATTTTTTTCGGAGTCACCTAGTGCAG” it is 9610 fluorescence intensity (a.u.). For “CATCTGCACGCATATATATCTGTAAACTCAGCGCGTTTTTCGGAGTCACCTAGTGCAG”, the binding signal is 8100 fluorescence intensity (a.u.). The figure for “TGACTTTTTCTCACATGTTTGACCATTCGTCTTATTCAAACGGAGTCACCTAGTGCAG” is 10900 ± 914 fluorescence intensity (a.u.); for “TTGTGGGAGGAGGGGATGGAATGATGATGACTCTGTTTTTCGGAGTCACCTAGTGCAG” it is 8200 fluorescence intensity (a.u.). For “TTTTTACATCTTAGCCCCTTGCCGCTTTTGCGAATTTTGCCGGAGTCACCTAGTGCAG” the value was 9810 fluorescence intensity (a.u.); for “CAGCAGATTGCCCATCTCTCGTTGTACTGCCAATCTCTCCCGGAGTCACCTAGTGCAG”, 9530 fluorescence intensity (a.u.). On to “TTTCCGTTCCTTTCTTTCCTTCTCGCGTTTGCGTGGTGGGCGGAGTCACCTAGTGCAG”, for which the binding signal is 10500 fluorescence intensity (a.u.). For “GCCCTTCCTCTCCTCACTCACACTGCCCTGTTCATCTCTTCGGAGTCACCTAGTGCAG” the value was 8540 fluorescence intensity (a.u.). For the sequence “CCGTTGACTTTTTAGTACGTGTTTGACCATTCGTCTTATTCGGAGTCACCTAGTGCAG”, the binding signal is 32300 ± 947 fluorescence intensity (a.u.).

Regarding “AAGACATGTGAATTTTGGTGGGATGTGGATGGGGAATTGACGGAGTCACCTAGTGCAG”, the binding signal is 9840 fluorescence intensity (a.u.). Consider “ATTGTATTCCTACTTGGACTCTTATTTTCTTTTCTAATTTCGGAGTCACCTAGTGCAG”, for which the binding signal is 10300 fluorescence intensity (a.u.).

For “GCCTATCCACAACATCGTCGCAGGCCTTCTTTTTCCCTCGCGGAGTCACCTAGTGCAG”, the binding signal was 8320 fluorescence intensity (a.u.). Consider “AGCAGATGGAGTATATCTTTAGCTAATTAAGCTATAGCTACGGAGTCACCTAGTGCAG”, for which the binding signal was 23000 fluorescence intensity (a.u.). Regarding “GCCCGTTGCTCATCTCTCTCATCGTTTATCGCATTAAAATCGGAGTCACCTAGTGCAG”, the binding signal was 17900 fluorescence intensity (a.u.).

With “CCTCGAGCTGTGCACGGCTGGTTCGTCTCGCGCCGCTTATCGGAGTCACCTAGTGCAG”, the binding signal is 10900 fluorescence intensity (a.u.). The figure for “AATGTATGACGCAGTTGACTTTGTGACAAACGTTTGACCTCGGAGTCACCTAGTGCAG” is 12300 fluorescence intensity (a.u.); for “TTCACGTTCAATGTTTGACCGTTCGTCTTATTTGAAAATTCGGAGTCACCTAGTGCAG” it is 8550 fluorescence intensity (a.u.); for “CGTTGACTTTTTAGTACGTGTTTGACCATTCGTCTTATTCCGGAGTCACCTAGTGCAG” it is 30200 fluorescence intensity (a.u.).
